Measurements as given in PubChem BioAssay (Tox21).
Records with an inconclusive call do not appear. Values without a mark were called inactive. Activity calls are given as the source filed them. The call rests on the fitted dose curve; in most records, active means well fitted cell-killing curve with a large enough effect in the repeat runs; inconclusive means weak or mixed curves, or effect the other way; inactive means flat fitted curve, though single readings scatter.

experiment: qHTS RealTime-Glo MT Cell Viability Assay in HEK293 cells - 24 hour (AID 1224886); conditions: RealTime-Glo luminescence; series mostly up to 76.8 µM; activity change, negative = cytotoxicity: at the top concentration; on activity change, negative = cytotoxicity: top concentration of the series differs between compounds
How it was run: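 HEK293 cells seeded with NanoLuc/prosubstrate reagent, rested 5 h at 37 C, then dosed and kept at 37 C up to 40 h. Nonlytic real-time luminescence from viable cells read at 0, 8, 16, 24, 32 and 40 h.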
Further: nearly all actives have a fitted effect of over 50% in size.
On the % scale 0 is the no-effect control and ±100 the full control effect; potency means the concentration at half of the fitted maximal effect.

First: CC1(C)CCC[C@]2(C)[C@H]3CCO[C@]3(C)CC[C@@H]12
Second: COc1ccc(NC(=O)CC(C)=O)cc1
The “activity change, negative = cytotoxicity” value of the first is higher: -0.989% for the first, -1.38% for the second.

Compared with `O=C(/C=C/c1ccccc1)OC/C=C/c1ccccc1`, `Sc1nc2ccccc2s1` is lower in “activity change, negative = cytotoxicity” value: 4.48% for the first, -3.01% for the second.

For `Cc1cc(=O)oc2cc(O)cc(O)c12`, the “activity change, negative = cytotoxicity” value was -6.21%.

For `O=C1CCc2ccc(OCCCCN3CCN(c4cccc(Cl)c4Cl)CC3)cc2N1`, the Potency was 9.52 µM (active).
For `CC[C@H](C)COC(=O)/C=C/c1ccc(N=Cc2ccc(OC)cc2)cc1`, the Potency was 21.8 µM (active).
In the case of `CCCc1ccc(OCC(=O)N2CCN(C(=O)COc3ccc(CCC)cc3OC)CC2)c(OC)c1`, the Potency is reported as 9.52 µM (active).

For `CC(N=C(NC#N)Nc1ccncc1)C(C)(C)C` (stereo unspecified), the “activity change, negative = cytotoxicity” value was 1.38% [at 35.3 µM].

`O=C(O)CN(CCN(CC(=O)O)CC(=O)O)CC(=O)O` gave an activity change, negative = cytotoxicity of 5.68% [at 2.72 µM].

experiment: qHTS RealTime-Glo MT Cell Viability Assay in HEK293 cells - 8 hour (AID 1224887); conditions: RealTime-Glo luminescence; series mostly up to 76.8 µM; activity change, negative = cytotoxicity: at the top concentration; on activity change, negative = cytotoxicity: top concentration of the series differs between compounds
How it was run: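 HEK293 + NanoLuc + prosubstrate, 600 cells/well; 5 h, 37 C/5% CO2; compound 23 nL in DMSO by pintool; 37 C; luminescence read at 0, 8, 16, 24, 32 and 40 h time points.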

Going from `O=C(O)CCN(C1(C(=O)NO)CCCC1)S(=O)(=O)c1ccc(Oc2ccc(F)cc2)cc1` to `COc1ccc(NC(=O)CC(C)=O)cc1`, the “activity change, negative = cytotoxicity” value falls from 14.1% to 7.06%.

First: COc1cc(/C=C/c2ccccc2)oc(=O)c1
Second: Cl[Si](Cl)(c1ccccc1)c1ccccc1
The “activity change, negative = cytotoxicity” value of the first is lower: -24.1% for the first, -2.2% for the second.

Going from `CC/C=C\CCCCCO` to `C=C(C)C(=O)OCCCCCCCCCC`, the “activity change, negative = cytotoxicity” value rises from -0.249% to 11.3%.

Compared with `OC12N=C(c3ccccc3)SC1Cc1cc(Cl)ccc12` (stereo unspecified), `Sc1nc2ccccc2s1` is lower in “activity change, negative = cytotoxicity” value: 2.92% for the first, -6.01% for the second.

Compared with `Cc1cc(-c2ccc(N=Nc3cc(S(=O)(=O)O)c4ccccc4c3N)c(C)c2)ccc1N=Nc1cc(S(=O)(=O)O)c2ccccc2c1N`, `O=C(c1ccc(O)c(O)c1)c1ccc(O)cc1O` is higher in “activity change, negative = cytotoxicity” value: -25.9% for the first, -19.7% for the second.

Compared with `C=CC(=O)OCCOC(=O)C=C`, `CCCCC(CC)COC(=O)CCCCC(=O)OCc1ccccc1` (stereo unspecified) is higher in “activity change, negative = cytotoxicity” value: -20.3% for the first, -3.08% for the second.

Going from `[Cl][Pt-2]([Cl])([Cl])[Cl]` to `COc1cccc(OC)c1C(=O)O`, the “activity change, negative = cytotoxicity” value falls from 20.4% to 5.06%.

First: CC1(C)CCC[C@]2(C)[C@H]3CCO[C@]3(C)CC[C@@H]12
Second: Cc1cc(=O)oc2cc(O)cc(O)c12
The “activity change, negative = cytotoxicity” value of the first is higher: 3.99% for the first, -13.2% for the second.

First: CCCCN(CCCC)CC(O)c1cc(Cl)cc2c1-c1ccc(Cl)cc1/C2=C/c1ccc(Cl)cc1 (stereo unspecified)
Second: CCc1oc2ccccc2c1C(=O)c1cc(I)c(O)c(I)c1
The “activity change, negative = cytotoxicity” value of the first is lower: -22.4% [at 35.3 µM] for the first, -8.1% [at 35.3 µM] for the second.

First: CC(C)=CCNc1ncnc2c1ncn2[C@@H]1O[C@H](CO)[C@@H](O)[C@H]1O
Second: O=c1[nH]c(=O)n([C@H]2C[C@H](O)[C@@H](CO)O2)cc1F
The “activity change, negative = cytotoxicity” value of the first is lower: -0.297% [at 35.3 µM] for the first, 0.245% [at 35.3 µM] for the second.

With `CC(N=C(NC#N)Nc1ccncc1)C(C)(C)C` (stereo unspecified) the “activity change, negative = cytotoxicity” value was 5.03% [at 35.3 µM].

For `C#C[C@]1(OC(C)=O)CC[C@H]2[C@@H]3CCC4=C/C(=N/O)CC[C@@H]4[C@H]3CC[C@@]21CC`, the Potency was 21.3 µM (active).
For `CCOC(=O)c1ccc(C2CCC(NC[C@H](O)COc3ccc(O)c(NS(C)(=O)=O)c3)CC2)cc1` (stereo partly specified), the Potency was 20.2 µM (active).
For `O=C1CCc2ccc(OCCCCN3CCN(c4cccc(Cl)c4Cl)CC3)cc2N1`, the Potency was 21.3 µM (active).
In the case of `CCCc1ccc(OCC(=O)N2CCN(C(=O)COc3ccc(CCC)cc3OC)CC2)c(OC)c1`, the Potency is reported as 9.52 µM (active).

In the case of `O=C(O)CN(CCN(CC(=O)O)CC(=O)O)CC(=O)O`, the activity change, negative = cytotoxicity is reported as -1.21% [at 2.72 µM].
